Results reported in PubChem BioAssay (NCI).
Compounds without any hit were thinned out: in the full panel of roughly 83,000, 20% have a hit.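 48-hour exposure, single concentration, 96-well plates; percent growth endpoint where 0 means no net growth. Active: below 10.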 A number with no mark means an inactive call. Active and inactive are the calls of the source.

tested on: HCT-116 colon; experiment: NCI-60 one-dose screen, 48 h (100 = growth as untreated, 0 = no growth, -100 = all killed); conditions: 10 µM unless noted
Method: Growth inhibition of the HCT-116 human tumor cell line is measured as a screen for anti-cancer activity. Cells are grown in 96 well plates and exposed to the test compound for 48 hours. Compounds are tested at a single concentration, which is 10^-5 M for most compounds. The reported endpoint is percent growth (GI% or GIPRCNT), where numbers from 0 - 100% represent growth inhibition, and numbers from -100% - 0 represent cell death. For example, a value of 40 represents 60% growth inhibition. A value of 0 means no net growth occurred over the course of the experiment. A value of -40 indicates 40% of cells at the beginning of the experiment died by the end of the experiment. A value of -100 means all cells are dead at the end of the experiment.
NCI-60 Human Tumor Cell Lines Screen was performed using the standard one-dose NCI protocol, which is described in more detail at https://dtp.cancer.gov/discovery_development/nci-60/default.htm.
Compounds with GIPRCNT values below 10 were considered active. Activity score was based on GIPRCNT using the following formula: […]
Score is 0 for GIPRCNT values of 100 or above, 50 for GIPRCNT values of 0, and 100 for GIPRCNT values of -100.

SMILES | growth
COc1cc(NC(=O)CSc2nc3ccc(Cl)cc3c(=O)n2-c2ccccc2)cc(OC)c1OC | 92.5%
c1ccc(-c2nnn(-c3ccccc3)n2)cc1 | 97.3%
O=S(=O)(Cc1ccc(Cl)cc1Cl)c1ccc(Cl)cc1 | 26.9%
NNc1ccc(S(N)(=O)=O)cc1 | 90.7%
O=C(CCCCCCN1CC(=O)N2[C@@H](c3ccc(Cl)c(Cl)c3)c3[nH]c4ccccc4c3C[C@H]2C1=O)NO | 23.2%
COc1ccc2[nH]cc(C3(c4c[nH]c5ccc(OC)cc45)C(=O)Nc4ccc(F)cc43)c2c1 | 69%
CN1C(=O)NC(Cc2c[nH]c3c(Cl)cccc23)C1=O (stereo not given) | 108%
C/C(=N\Nc1ccc([N+](=O)[O-])cn1)c1ccc(N)cc1 | 97.8%
O=C(Nc1cccc(-n2ccc3c(NC(=O)c4ccccc4)nccc32)c1)c1ccc(Cl)c(Cl)c1 | -97.6% (active)
CCN(CC)c1ccc(/C=N/NC(=O)c2ccc(S(C)(=O)=O)cc2)c(O)c1 | 18.4%
COc1ccc(Nc2nc(N)nc3c(=O)[nH]ccc23)cc1 | 83.7%
CCOC(=O)c1ccc(NC(=O)CSC(N)=O)cc1 | 87.9%
CC(C)N(C(=S)SSC(=S)N(C(C)C)C(C)C)C(C)C | 96.7%
CCOC(=O)c1ccc2c(c1)nc(-c1ccc(Cl)cc1)n2-c1cc(C(C)(C)C)[nH]n1 | 8.57% (active)
Cc1ccc2c(C)c3c(ccc4ccccc43)c[n+]2c1 | 81.7%
C=CCOc1ccc2c(C)cc(=O)oc2c1 | 105%
COc1cc(OC)cc(-c2ccc(-c3ccc(C(=N)N)s3)s2)c1 | -73.5% (active)
COc1cc2c(c(OC)c1O)C(=O)C(OC)C(c1ccc(O)c(O)c1)O2 (stereo not given) | 3.39% (active)
NC(=O)N/N=C\c1ccc([N+](=O)[O-])o1 | 109%
COc1cccc(/C=N\Nc2ccc([N+](=O)[O-])cn2)c1O | 8.72% (active)

SMILES | growth
CCOC(=O)Nc1ccc2nc(Sc3ccc(Cl)cc3)sc2c1 | 30.5%
CCN1C(=O)N(CC)C2C1NC(=O)N2/N=C/C=C/c1ccccc1 (stereo not given) | 19.6%
Cc1ccc(C)c(NC(=O)c2sc3c(=O)[nH]cnc3c2C)c1 | 68.3%
COc1ccc(C(=O)C(CN(C)C)c2ccc(OC)cc2)cc1 (stereo not given) | 14.7%
C=CCOC(=O)C1=C(C)NC2=C(C(=O)CCC2)C1c1ccc(F)cc1 (stereo not given) | 92.3%
CCN(CC)CCCC(C)Nc1ccnc2ccc(Oc3ccccc3)cc12 (stereo not given) | 48.7%
CC(C)[C@@]12C[C@@H](OC(=O)C3CO3)[C@@](C)(O1)[C@@H]1CC[C@@H](C)[C@H]1[C@@H]2OC(=O)/C=C/c1ccccc1 (stereo not given in full) | 85.9%
CCCNCCC(C)=O | 109%
CC(=O)N1N=C(C2C(=O)N(C)C(=O)N(C)C2=O)CC1c1ccccc1C(=O)O (stereo not given) | 91.3%
O=C(C(=O)N1CCCC1)c1cn(CCCn2cc(C(=O)C(=O)N3CCCC3)c3cc(Br)ccc32)c2ccc(Br)cc12 | 58.6%
CCn1c(=O)c(C(=O)NCCCO)c(O)c2ccccc21 | 104%
CN(C)CCNC(=O)n1cc(-c2ccncc2)c(-c2cc(O)cc(Cl)c2)n1 | 86.2%
Cc1ccc(C(=O)CC(=O)C(F)(F)C(F)(F)C(F)(F)F)s1 | 110%
O/N=C/c1ccncc1 | 118%
O=C1NN(C(=O)c2ccccc2)C(c2ccc(Cl)c(Cl)c2)=C/C1=C\c1ccccc1[N+](=O)[O-] | 5.02% [6.75 µM] (active)
CCN1C(=O)N(CC)C2C1NN=c1s/c(=C\c3ccco3)c(=O)n12 (stereo not given) | 23.5%
COc1ccc2c(c1)C1=NN(C(=O)CO)[C@H](c3ccc(OC(F)(F)F)cc3)[C@@H]1CC2 | 92.5%
NC(N)=NC1CCCCC1 | 98.6%
COC(=O)[C@@H](Cc1c[nH]c2ccccc12)NC(=O)/C=C/c1ccccc1 | 16.8%
c1ccc2c(N=NSc3ncnc4nc[nH]c34)c3ccccc3nc2c1 | -33.7% (active)
